Measured values: paper PMC11006913

What was measured:
Assay in all cases: PBM; 200 nM protein, PBS
Settings in all cases: dsDNA, one strand shown
HESX1 [1] = biological target: HESX1 (Homo sapiens, UniProt Q9UBX0 95-180, R165K)
HOXB4 [2] = biological target: HOXB4 (Homo sapiens, UniProt P17483 148-234)
SHOX [3] = biological target: SHOX (Homo sapiens, UniProt O15266 103-189)
HESX1 [4] = biological target: HESX1 (Homo sapiens, UniProt Q9UBX0 95-180)
HOXB4 [5] = biological target: HOXB4 (Homo sapiens, UniProt P17483 148-234, V174I)
MSX2 [6] = biological target: MSX2 (Homo sapiens, UniProt P35548 130-214, R199I)
ALX3 [7] = biological target: ALX3 (Homo sapiens, UniProt O95076 139-225, N203Q)
SHOX [8] = biological target: SHOX (Homo sapiens, UniProt O15266 103-189, R173C)
ALX3 [9] = biological target: ALX3 (Homo sapiens, UniProt O95076 139-225)
PROP1 [10] = biological target: PROP1 (Homo sapiens, UniProt O75360 56-141)
HESX1 [11] = biological target: HESX1 (Homo sapiens, UniProt Q9UBX0 95-180, R109Q)
PROP1 [12] = biological target: PROP1 (Homo sapiens, UniProt O75360 56-141, R99H)
ALX3 [13] = biological target: ALX3 (Homo sapiens, UniProt O95076 139-225, L168Q)
HESX1 [14] = biological target: HESX1 (Homo sapiens, UniProt Q9UBX0 95-180, P111T)
ALX3 [15] = biological target: ALX3 (Homo sapiens, UniProt O95076 139-225, L168V)
PROP1 [16] = biological target: PROP1 (Homo sapiens, UniProt O75360 56-141, F88S)
MSX2 [17] = biological target: MSX2 (Homo sapiens, UniProt P35548 130-214, F161Y)
HESX1 [18] = biological target: HESX1 (Homo sapiens, UniProt Q9UBX0 95-180, F115L)
ALX3 [19] = biological target: ALX3 (Homo sapiens, UniProt O95076 139-225, N203S)
HOXA4 = HOXA4 (Homo sapiens, UniProt Q00056 201-287, R217L)
Chain of HOXA4 (Q00056 201-287 R217L): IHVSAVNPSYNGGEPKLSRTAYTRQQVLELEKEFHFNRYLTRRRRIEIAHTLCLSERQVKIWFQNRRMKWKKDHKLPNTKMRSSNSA

Chain of ALX3 (Homo sapiens, UniProt O95076 139-225, L168V) (O95076 139-225 L168V): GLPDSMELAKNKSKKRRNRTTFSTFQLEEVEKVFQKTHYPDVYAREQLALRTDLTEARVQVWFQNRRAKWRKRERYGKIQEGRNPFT
Chain of PROP1 (Homo sapiens, UniProt O75360 56-141) (O75360 56-141): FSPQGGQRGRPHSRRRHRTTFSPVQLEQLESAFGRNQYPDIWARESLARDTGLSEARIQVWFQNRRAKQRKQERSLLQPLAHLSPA
Chain of HOXB4 (Homo sapiens, UniProt P17483 148-234) (P17483 148-234): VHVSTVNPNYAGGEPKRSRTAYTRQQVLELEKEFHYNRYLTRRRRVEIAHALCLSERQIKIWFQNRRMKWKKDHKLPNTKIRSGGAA
Chain of HESX1 (Homo sapiens, UniProt Q9UBX0 95-180) (Q9UBX0 95-180): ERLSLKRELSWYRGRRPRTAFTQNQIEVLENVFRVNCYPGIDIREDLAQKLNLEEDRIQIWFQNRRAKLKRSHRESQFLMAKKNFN
Chain of SHOX (Homo sapiens, UniProt O15266 103-189) (O15266 103-189): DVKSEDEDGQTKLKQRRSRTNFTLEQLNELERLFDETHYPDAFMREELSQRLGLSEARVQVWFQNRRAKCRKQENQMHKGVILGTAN
Chain of HOXB4 (Homo sapiens, UniProt P17483 148-234, V174I) (P17483 148-234 V174I): as the sequence (P17483 148-234) above, with V27I counted along it
Chain of HESX1 (Homo sapiens, UniProt Q9UBX0 95-180, P111T) (Q9UBX0 95-180 P111T): as the sequence (Q9UBX0 95-180) above, with P17T counted along it
Chain of PROP1 (Homo sapiens, UniProt O75360 56-141, F88S) (O75360 56-141 F88S): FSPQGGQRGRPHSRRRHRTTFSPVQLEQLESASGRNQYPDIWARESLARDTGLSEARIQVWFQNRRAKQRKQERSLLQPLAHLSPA
Chain of HESX1 (Homo sapiens, UniProt Q9UBX0 95-180, R165K) (Q9UBX0 95-180 R165K): as the sequence (Q9UBX0 95-180) above, with R71K counted along it
Chain of ALX3 (Homo sapiens, UniProt O95076 139-225, L168Q) (O95076 139-225 L168Q): as the sequence (O95076 139-225 L168V) above, with V30Q counted along it
Chain of ALX3 (Homo sapiens, UniProt O95076 139-225, N203S) (O95076 139-225 N203S): as the sequence (O95076 139-225 L168V) above, with V30L, N65S counted along it
Chain of HESX1 (Homo sapiens, UniProt Q9UBX0 95-180, R109Q) (Q9UBX0 95-180 R109Q): as the sequence (Q9UBX0 95-180) above, with R15Q counted along it
Chain of ALX3 (Homo sapiens, UniProt O95076 139-225, N203Q) (O95076 139-225 N203Q): as the sequence (O95076 139-225 L168V) above, with V30L, N65Q counted along it
Chain of MSX2 (Homo sapiens, UniProt P35548 130-214, R199I) (P35548 130-214 R199I): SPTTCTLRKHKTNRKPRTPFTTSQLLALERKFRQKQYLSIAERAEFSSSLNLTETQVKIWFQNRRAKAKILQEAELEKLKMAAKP
Chain of MSX2 (Homo sapiens, UniProt P35548 130-214, F161Y) (P35548 130-214 F161Y): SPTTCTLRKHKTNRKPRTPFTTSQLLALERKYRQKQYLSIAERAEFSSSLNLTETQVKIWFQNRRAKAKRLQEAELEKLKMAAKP
Chain of PROP1 (Homo sapiens, UniProt O75360 56-141, R99H) (O75360 56-141 R99H): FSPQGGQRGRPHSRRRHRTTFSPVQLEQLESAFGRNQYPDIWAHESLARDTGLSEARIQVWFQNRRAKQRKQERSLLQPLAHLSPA
Chain of SHOX (Homo sapiens, UniProt O15266 103-189, R173C) (O15266 103-189 R173C): as the sequence (O15266 103-189) above, with R71C counted along it
Chain of HESX1 (Homo sapiens, UniProt Q9UBX0 95-180, F115L) (Q9UBX0 95-180 F115L): as the sequence (Q9UBX0 95-180) above, with F21L counted along it
Chain of ALX3 (Homo sapiens, UniProt O95076 139-225) (O95076 139-225): as the sequence (O95076 139-225 L168V) above, with V30L counted along it

| Sequence | binding signal (HESX1 [1]) | binding signal (HOXB4 [2]) | binding signal (SHOX [3]) | binding signal (HESX1 [4]) | binding signal (HOXB4 [5]) | binding signal (MSX2 [6]) | binding signal (ALX3 [7]) | binding signal (SHOX [8]) | binding signal (ALX3 [9]) | binding signal (PROP1 [10]) | binding signal (HESX1 [11]) | binding signal (PROP1 [12]) | binding signal (ALX3 [13]) | binding signal (HESX1 [14]) | binding signal (ALX3 [15]) | binding signal (PROP1 [16]) | binding signal (MSX2 [17]) | binding signal (HESX1 [18]) | binding signal (ALX3 [19]) | binding signal (HOXA4) |
| --- | --- | --- | --- | --- | --- | --- | --- | --- | --- | --- | --- | --- | --- | --- | --- | --- | --- | --- | --- | --- |
| CAATTATG | 12.7 upbm affinity estimate (log intensity, higher = more binding, comparable within an allelic series) | 13 upbm affinity estimate (log intensity, higher = more binding, comparable within an allelic series) | 12.1 upbm affinity estimate (log intensity, higher = more binding, comparable within an allelic series) | 12.9 upbm affinity estimate (log intensity, higher = more binding, comparable within an allelic series) | 13.6 upbm affinity estimate (log intensity, higher = more binding, comparable within an allelic series) | 12.8 upbm affinity estimate (log intensity, higher = more binding, comparable within an allelic series) | 8.45 upbm affinity estimate (log intensity, higher = more binding, comparable within an allelic series) | 9.62 upbm affinity estimate (log intensity, higher = more binding, comparable within an allelic series) | 12.4 upbm affinity estimate (log intensity, higher = more binding, comparable within an allelic series) | 11.5 upbm affinity estimate (log intensity, higher = more binding, comparable within an allelic series) | 9.11 upbm affinity estimate (log intensity, higher = more binding, comparable within an allelic series) | 11.5 upbm affinity estimate (log intensity, higher = more binding, comparable within an allelic series) | 10.5 upbm affinity estimate (log intensity, higher = more binding, comparable within an allelic series) | 11.2 upbm affinity estimate (log intensity, higher = more binding, comparable within an allelic series) | 9.96 upbm affinity estimate (log intensity, higher = more binding, comparable within an allelic series) | 7.66 upbm affinity estimate (log intensity, higher = more binding, comparable within an allelic series) | 13.5 upbm affinity estimate (log intensity, higher = more binding, comparable within an allelic series) | 7.82 upbm affinity estimate (log intensity, higher = more binding, comparable within an allelic series) | 8.59 upbm affinity estimate (log intensity, higher = more binding, comparable within an allelic series) | – |
| GGCAATTA | 12.3 upbm affinity estimate (log intensity, higher = more binding, comparable within an allelic series) | 13.1 upbm affinity estimate (log intensity, higher = more binding, comparable within an allelic series) | 11.7 upbm affinity estimate (log intensity, higher = more binding, comparable within an allelic series) | 12.4 upbm affinity estimate (log intensity, higher = more binding, comparable within an allelic series) | 13.6 upbm affinity estimate (log intensity, higher = more binding, comparable within an allelic series) | 12.9 upbm affinity estimate (log intensity, higher = more binding, comparable within an allelic series) | 8.35 upbm affinity estimate (log intensity, higher = more binding, comparable within an allelic series) | 9.38 upbm affinity estimate (log intensity, higher = more binding, comparable within an allelic series) | 12.2 upbm affinity estimate (log intensity, higher = more binding, comparable within an allelic series) | 11.1 upbm affinity estimate (log intensity, higher = more binding, comparable within an allelic series) | 8.87 upbm affinity estimate (log intensity, higher = more binding, comparable within an allelic series) | 11.3 upbm affinity estimate (log intensity, higher = more binding, comparable within an allelic series) | 10.3 upbm affinity estimate (log intensity, higher = more binding, comparable within an allelic series) | 10.9 upbm affinity estimate (log intensity, higher = more binding, comparable within an allelic series) | 9.79 upbm affinity estimate (log intensity, higher = more binding, comparable within an allelic series) | 7.46 upbm affinity estimate (log intensity, higher = more binding, comparable within an allelic series) | 13.6 upbm affinity estimate (log intensity, higher = more binding, comparable within an allelic series) | 7.6 upbm affinity estimate (log intensity, higher = more binding, comparable within an allelic series) | 8.36 upbm affinity estimate (log intensity, higher = more binding, comparable within an allelic series) | 12.1 upbm affinity estimate (log intensity, higher = more binding, comparable within an allelic series) |
